Laboratory results from the supplement of paper PMC10849652.
The full data set covers some 7,900 targets. This sample favours those with a hit. About 0.6% of all pairs of compound and target were hits.

Assays:
Experiment in all cases: log2 fold change, soluble protein after heating vs DMSO (PISA); higher = thermal stabilisation; K562 cells, 10 uM, 30 min; active = over 0.2 and 3.5 SD of the protein, either way, in both replicates (recomputed)
[1] = compound: COC1=CC=C(C=C1)CN2C=CC3=C2C=C(C=C3)C(=O)NO
Outline: (§1)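 Soluble protein was quantified by TMTpro 16plex LC-MS/MS after channel sums were equalised. It was obtained as the supernatant after 21,000xg for 90 min from pooled aliquots of K562 cells (2×10^6 cells/mL, 10 μM compound, 30 min) heated for 3 min across 48°C-58°C and extracted in PBS with 0.5% NP-40 at 4°C. Thermal stability values are relative to control samples and come from duplicates. They are given as log2 fold changes.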

filanesib = compound: CON(C)C(=O)N1N=C(c2cc(F)ccc2F)S[C@@]1(CCCN)c1ccccc1 [filanesib]
Outline: as §1

zotarolimus = compound: CO[C@H]1C[C@@H]2CC[C@@H](C)[C@@](O)(O2)C(=O)C(=O)N2CCCC[C@H]2C(=O)O[C@H]([C@H](C)C[C@@H]2CC[C@H](n3cnnn3)[C@H](OC)C2)CC(=O)[C@H](C)/C=C(\C)[C@@H](O)[C@@H](OC)C(=O)[C@H](C)C[C@H](C)/C=C/C=C/C=C/1C [zotarolimus]
Outline: as §1

idasanutlin = compound: COc1cc(C(=O)O)ccc1NC(=O)[C@@H]1N[C@@H](CC(C)(C)C)[C@](C#N)(c2ccc(Cl)cc2F)[C@H]1c1cccc(Cl)c1F [idasanutlin]
Outline: as §1

alisertib = compound: COc1cc(Nc2ncc3c(n2)-c2ccc(Cl)cc2C(c2c(F)cccc2OC)=NC3)ccc1C(=O)O [alisertib]
Outline: as §1

gefitinib = compound: COc1cc2ncnc(Nc3ccc(F)c(Cl)c3)c2cc1OCCCN1CCOCC1 [gefitinib]
Outline: as §1

[2] = compound: COc1cccc2cc(-c3nc([C@H]4CC[C@H](C(=O)O)CC4)n4ncnc(N)c34)[nH]c12
Outline: as §1

[3] = compound: COc1cc2nc(-c3cc(F)ccc3O)nc(N[C@@H]3CNC[C@H]3C(C)(C)O)c2cc1OC
Outline: as §1

lapatinib = compound: CS(=O)(=O)CCNCc1ccc(-c2ccc3ncnc(Nc4ccc(OCc5cccc(F)c5)c(Cl)c4)c3c2)o1 [lapatinib]
Outline: as §1

pictilisib = compound: CS(=O)(=O)N1CCN(Cc2cc3nc(-c4cccc5[nH]ncc45)nc(N4CCOCC4)c3s2)CC1 [pictilisib]
Outline: as §1

Measured: log2 fold change

AP2M1 (UniProt C9JTK4)
inactive: [1] 0.016 | filanesib 0.132 | zotarolimus -0.203 | idasanutlin 0.224 | alisertib -0.177 | gefitinib 0.005 | [2] 0.123

B4GALNT1 (UniProt Q00973)
Chain of UniProt Q00973 (Q00973 whole entry, looked up): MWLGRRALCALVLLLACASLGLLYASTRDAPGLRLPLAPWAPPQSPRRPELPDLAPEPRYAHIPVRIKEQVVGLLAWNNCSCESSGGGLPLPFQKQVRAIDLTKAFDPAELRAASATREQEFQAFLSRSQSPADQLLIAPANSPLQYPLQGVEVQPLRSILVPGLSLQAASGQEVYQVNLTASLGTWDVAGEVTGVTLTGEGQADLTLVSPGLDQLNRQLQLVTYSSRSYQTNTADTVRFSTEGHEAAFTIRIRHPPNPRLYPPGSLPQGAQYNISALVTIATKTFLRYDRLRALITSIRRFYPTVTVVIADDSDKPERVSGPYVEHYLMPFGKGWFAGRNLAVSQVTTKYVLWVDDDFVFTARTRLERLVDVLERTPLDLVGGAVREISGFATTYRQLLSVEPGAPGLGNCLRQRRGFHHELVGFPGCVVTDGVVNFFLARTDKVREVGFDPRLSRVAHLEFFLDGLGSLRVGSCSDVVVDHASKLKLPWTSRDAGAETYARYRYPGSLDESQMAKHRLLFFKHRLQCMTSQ
inactive: [1] 0.023 | filanesib 0.092 | zotarolimus 0.081 | idasanutlin 0.093 | alisertib -0.063 | [3] -0.045 | gefitinib 0.119 | [2] 0.112 | lapatinib 0.097 | pictilisib -0.045

ATP6V1C1 (UniProt P21283)
inactive: [1] -0.012 | filanesib 0.029 | zotarolimus 0.08 | idasanutlin 0.016 | alisertib -0.069 | [3] -0.091 | gefitinib -0.286 | [2] -0.206 | lapatinib -0.046 | pictilisib -0.022

AGPAT3 isoform 3 (UniProt Q9NRZ7)
Chain of UniProt Q9NRZ7 (Q9NRZ7 whole entry, looked up): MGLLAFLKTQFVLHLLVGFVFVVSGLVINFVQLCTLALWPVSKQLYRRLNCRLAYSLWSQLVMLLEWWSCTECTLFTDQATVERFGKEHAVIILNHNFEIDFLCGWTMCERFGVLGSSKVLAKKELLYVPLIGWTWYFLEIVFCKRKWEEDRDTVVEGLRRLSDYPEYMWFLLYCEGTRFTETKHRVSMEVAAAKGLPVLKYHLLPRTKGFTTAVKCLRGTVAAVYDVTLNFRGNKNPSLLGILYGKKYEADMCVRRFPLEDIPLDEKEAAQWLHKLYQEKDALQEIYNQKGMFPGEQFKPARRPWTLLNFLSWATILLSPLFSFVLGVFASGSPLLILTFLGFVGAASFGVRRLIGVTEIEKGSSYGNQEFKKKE
inactive: [1] -0.083 | filanesib -0.106 | zotarolimus 0.048 | idasanutlin -0.149 | alisertib 0.012 | [3] 0.083 | gefitinib 0.012 | [2] 0.005 | lapatinib 0.004 | pictilisib -0.013

AMFR (UniProt Q9UKV5)
Chain of UniProt Q9UKV5 (Q9UKV5 whole entry, looked up): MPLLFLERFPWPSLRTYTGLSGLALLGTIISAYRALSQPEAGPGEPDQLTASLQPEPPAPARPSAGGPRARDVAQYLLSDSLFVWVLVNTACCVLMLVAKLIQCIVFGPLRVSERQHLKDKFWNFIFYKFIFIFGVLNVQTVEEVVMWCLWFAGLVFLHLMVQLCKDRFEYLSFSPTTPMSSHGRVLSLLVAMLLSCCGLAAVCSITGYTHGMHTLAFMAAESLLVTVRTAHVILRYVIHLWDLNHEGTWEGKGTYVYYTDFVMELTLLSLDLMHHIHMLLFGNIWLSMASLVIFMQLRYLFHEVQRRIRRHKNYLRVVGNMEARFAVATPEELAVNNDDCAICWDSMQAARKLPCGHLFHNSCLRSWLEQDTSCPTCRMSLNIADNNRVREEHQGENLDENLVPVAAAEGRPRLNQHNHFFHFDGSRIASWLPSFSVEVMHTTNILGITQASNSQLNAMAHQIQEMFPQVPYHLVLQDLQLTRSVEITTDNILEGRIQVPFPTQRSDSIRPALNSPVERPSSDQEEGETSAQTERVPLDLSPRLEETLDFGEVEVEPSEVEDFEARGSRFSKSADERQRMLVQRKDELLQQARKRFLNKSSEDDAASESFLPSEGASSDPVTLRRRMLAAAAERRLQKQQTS
inactive: [1] -0.048 | filanesib -0.066 | zotarolimus -0.017 | idasanutlin 0.037 | alisertib -0.012 | [3] -0.136 | gefitinib 0.071 | [2] 0.016 | lapatinib 0.003 | pictilisib -0.093

AKT2 (UniProt P31751)
inactive: [1] 0.008 | filanesib -0.056 | zotarolimus -0.01 | idasanutlin -0.121 | alisertib -0.041 | [3] 0.008 | gefitinib -0.012 | [2] -0.231 | lapatinib 0.04 | pictilisib 0.044

ACACB (UniProt O00763)
inactive: [1] -0.019 | filanesib 0.258 | zotarolimus 0.132 | idasanutlin -0.042 | alisertib -0.168 | [3] 0.039 | gefitinib -0.02 | [2] -0.371 | lapatinib 0.068 | pictilisib 0.038

ARF4 (UniProt P18085)
Chain of UniProt P18085 (P18085 whole entry, looked up): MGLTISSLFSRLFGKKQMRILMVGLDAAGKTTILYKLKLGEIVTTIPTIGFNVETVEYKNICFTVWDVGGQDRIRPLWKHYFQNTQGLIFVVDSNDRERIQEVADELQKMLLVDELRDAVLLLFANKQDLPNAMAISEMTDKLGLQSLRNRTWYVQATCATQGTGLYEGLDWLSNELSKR
inactive: [1] 0.007 | filanesib -0.061 | zotarolimus 0.006 | idasanutlin -0.153 | alisertib -0.023 | [3] 0.17 | gefitinib -0.005 | [2] 0.019 | lapatinib 0.037 | pictilisib 0.035

ALKBH4 (UniProt Q9NXW9)
Chain of UniProt Q9NXW9 (Q9NXW9 whole entry, looked up): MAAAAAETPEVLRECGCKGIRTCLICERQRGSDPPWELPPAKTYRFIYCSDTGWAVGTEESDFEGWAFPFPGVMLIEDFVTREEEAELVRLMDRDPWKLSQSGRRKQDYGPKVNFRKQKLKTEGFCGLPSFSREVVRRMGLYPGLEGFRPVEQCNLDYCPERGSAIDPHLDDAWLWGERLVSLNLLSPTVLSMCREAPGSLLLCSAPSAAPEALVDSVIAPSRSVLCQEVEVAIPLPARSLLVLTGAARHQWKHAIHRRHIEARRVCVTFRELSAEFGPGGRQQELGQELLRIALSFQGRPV
inactive: [1] -0.203 | filanesib -0.036 | zotarolimus 0.06 | idasanutlin -0.036 | alisertib 0.086 | [3] -0.058 | [2] 0.014 | lapatinib -0.023 | pictilisib 0.106

BRAF (UniProt P15056)
Chain of UniProt P15056 (P15056 whole entry, looked up): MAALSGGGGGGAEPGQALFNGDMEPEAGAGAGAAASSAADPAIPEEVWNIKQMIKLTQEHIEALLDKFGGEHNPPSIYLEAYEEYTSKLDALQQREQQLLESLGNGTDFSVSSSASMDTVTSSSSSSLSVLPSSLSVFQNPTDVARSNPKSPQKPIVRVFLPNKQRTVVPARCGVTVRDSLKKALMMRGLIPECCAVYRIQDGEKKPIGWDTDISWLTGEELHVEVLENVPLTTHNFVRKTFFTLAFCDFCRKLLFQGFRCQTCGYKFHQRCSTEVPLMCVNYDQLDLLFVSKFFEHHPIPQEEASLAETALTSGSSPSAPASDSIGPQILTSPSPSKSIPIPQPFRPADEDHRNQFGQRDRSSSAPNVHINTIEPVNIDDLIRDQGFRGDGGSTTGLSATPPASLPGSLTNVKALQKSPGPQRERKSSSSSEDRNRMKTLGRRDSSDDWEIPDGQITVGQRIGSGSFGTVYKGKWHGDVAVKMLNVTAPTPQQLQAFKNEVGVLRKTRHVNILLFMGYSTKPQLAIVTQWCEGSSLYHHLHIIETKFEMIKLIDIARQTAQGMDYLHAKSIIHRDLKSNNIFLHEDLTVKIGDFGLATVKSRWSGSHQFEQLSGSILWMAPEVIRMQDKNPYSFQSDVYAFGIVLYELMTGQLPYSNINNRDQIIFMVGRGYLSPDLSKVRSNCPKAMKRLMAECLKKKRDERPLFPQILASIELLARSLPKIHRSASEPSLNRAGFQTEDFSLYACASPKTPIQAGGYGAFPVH
inactive: [1] -0.031 | filanesib -0.05 | zotarolimus -0.004 | idasanutlin -0.047 | alisertib 0.007 | [3] -0.076 | gefitinib 0.012 | [2] 0.015 | pictilisib -0.061

BRIX1 (UniProt Q8TDN6)
Chain of UniProt Q8TDN6 (Q8TDN6 whole entry, looked up): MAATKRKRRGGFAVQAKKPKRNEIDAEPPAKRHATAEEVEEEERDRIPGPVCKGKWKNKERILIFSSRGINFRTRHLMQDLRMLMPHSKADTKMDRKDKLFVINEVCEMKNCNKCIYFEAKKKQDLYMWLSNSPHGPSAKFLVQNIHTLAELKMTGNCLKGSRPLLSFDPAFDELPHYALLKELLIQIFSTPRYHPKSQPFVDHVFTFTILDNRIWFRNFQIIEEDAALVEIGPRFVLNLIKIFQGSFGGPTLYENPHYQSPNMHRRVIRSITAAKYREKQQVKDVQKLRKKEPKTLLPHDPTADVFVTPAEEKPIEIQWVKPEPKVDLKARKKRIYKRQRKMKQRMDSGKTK
inactive: [1] -0.006 | filanesib 0.574 | zotarolimus 0.132 | idasanutlin 0.397 | alisertib -0.23 | [3] -0.224 | gefitinib -0.039 | [2] -0.193 | lapatinib 0.218 | pictilisib -0.004

BYSL (UniProt Q13895)
Chain of UniProt Q13895 (Q13895 whole entry, looked up): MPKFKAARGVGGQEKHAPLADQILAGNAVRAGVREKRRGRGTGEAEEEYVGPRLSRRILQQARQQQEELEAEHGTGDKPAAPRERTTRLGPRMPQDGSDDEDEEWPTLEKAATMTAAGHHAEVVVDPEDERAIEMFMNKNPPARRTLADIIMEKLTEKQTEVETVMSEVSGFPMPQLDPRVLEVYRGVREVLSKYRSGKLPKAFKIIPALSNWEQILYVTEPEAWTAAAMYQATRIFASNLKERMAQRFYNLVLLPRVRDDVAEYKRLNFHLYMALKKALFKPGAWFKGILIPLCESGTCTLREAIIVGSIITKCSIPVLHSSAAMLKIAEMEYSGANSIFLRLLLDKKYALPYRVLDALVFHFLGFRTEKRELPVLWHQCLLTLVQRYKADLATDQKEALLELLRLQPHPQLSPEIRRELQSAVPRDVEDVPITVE
inactive: [1] -0.033 | filanesib 0.078 | zotarolimus 0.065 | idasanutlin -0.057 | alisertib 0.022 | [3] 0.207 | gefitinib -0.03 | [2] -0.057 | lapatinib 0.032 | pictilisib -0.022

ARFIP1 isoform 2 (UniProt P53367)
inactive: [1] -0.225 | filanesib -0.082 | alisertib -0.17 | [3] -0.013 | gefitinib -0.067 | [2] -0.068 | lapatinib 0.05 | pictilisib -0.154

ATXN3 isoform 1 (UniProt P54252)
inactive: [1] 0.023 | zotarolimus -0.051 | idasanutlin -0.114 | alisertib -0.004 | [3] 0.106 | gefitinib -0.192 | [2] 0.297 | lapatinib -0.031 | pictilisib -0.036

ATXN7L3 isoform 2 (UniProt Q14CW9)
inactive: [1] -0.158 | filanesib -0.02 | idasanutlin 0.193 | alisertib -0.191 | gefitinib 0.052 | [2] 0.035

ADD1 isoform 4 (UniProt P35611)
Chain of UniProt P35611 (P35611 whole entry, looked up): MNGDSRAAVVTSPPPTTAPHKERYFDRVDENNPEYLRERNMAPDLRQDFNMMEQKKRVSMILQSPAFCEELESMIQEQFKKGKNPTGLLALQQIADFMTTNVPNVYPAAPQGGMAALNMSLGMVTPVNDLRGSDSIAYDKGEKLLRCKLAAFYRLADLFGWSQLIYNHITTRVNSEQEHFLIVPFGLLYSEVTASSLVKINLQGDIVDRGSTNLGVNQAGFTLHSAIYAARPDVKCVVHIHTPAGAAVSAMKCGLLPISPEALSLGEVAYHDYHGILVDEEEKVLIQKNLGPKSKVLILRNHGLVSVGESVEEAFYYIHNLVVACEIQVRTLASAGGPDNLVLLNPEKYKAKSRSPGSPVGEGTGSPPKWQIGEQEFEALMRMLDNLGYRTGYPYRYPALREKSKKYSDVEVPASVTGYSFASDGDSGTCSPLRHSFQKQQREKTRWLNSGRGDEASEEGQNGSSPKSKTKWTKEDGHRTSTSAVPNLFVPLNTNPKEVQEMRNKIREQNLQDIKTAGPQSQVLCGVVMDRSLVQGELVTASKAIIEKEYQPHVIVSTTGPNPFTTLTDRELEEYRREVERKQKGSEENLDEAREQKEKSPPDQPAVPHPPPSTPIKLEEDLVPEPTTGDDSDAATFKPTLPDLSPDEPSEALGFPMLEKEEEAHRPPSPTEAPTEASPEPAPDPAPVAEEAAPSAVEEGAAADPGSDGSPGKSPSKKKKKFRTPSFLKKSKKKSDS
inactive: [1] -0.054 | zotarolimus -0.065 | pictilisib -0.068

ARHGAP25 isoform 4 (UniProt P42331)
Chain of UniProt P42331 (P42331 whole entry, looked up): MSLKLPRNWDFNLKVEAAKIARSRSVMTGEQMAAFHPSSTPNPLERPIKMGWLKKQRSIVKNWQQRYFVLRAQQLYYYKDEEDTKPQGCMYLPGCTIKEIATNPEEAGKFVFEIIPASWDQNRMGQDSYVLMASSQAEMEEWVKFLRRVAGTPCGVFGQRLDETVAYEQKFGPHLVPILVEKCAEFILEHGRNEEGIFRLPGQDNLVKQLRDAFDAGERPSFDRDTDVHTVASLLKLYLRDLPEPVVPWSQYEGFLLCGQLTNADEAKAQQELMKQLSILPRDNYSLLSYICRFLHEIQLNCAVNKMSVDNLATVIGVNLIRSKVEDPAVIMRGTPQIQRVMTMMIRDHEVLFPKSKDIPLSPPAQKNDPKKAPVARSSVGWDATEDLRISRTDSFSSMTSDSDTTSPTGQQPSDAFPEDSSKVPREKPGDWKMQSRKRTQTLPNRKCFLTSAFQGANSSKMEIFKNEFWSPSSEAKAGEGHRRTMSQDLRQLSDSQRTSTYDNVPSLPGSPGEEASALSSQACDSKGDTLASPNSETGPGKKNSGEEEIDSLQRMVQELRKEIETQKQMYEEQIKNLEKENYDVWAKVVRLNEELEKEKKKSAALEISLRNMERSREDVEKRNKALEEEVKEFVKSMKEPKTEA
inactive: zotarolimus -0.077 | idasanutlin -0.123 | alisertib -0.068 | gefitinib 0.08 | [2] -0.11 | pictilisib 0.085
